The molecules below were run against T1, Serine/threonine-protein kinase Nek2 (Homo sapiens) (UniProt P51955). Conditions: at 1 µM.
T1 sequence (whole entry): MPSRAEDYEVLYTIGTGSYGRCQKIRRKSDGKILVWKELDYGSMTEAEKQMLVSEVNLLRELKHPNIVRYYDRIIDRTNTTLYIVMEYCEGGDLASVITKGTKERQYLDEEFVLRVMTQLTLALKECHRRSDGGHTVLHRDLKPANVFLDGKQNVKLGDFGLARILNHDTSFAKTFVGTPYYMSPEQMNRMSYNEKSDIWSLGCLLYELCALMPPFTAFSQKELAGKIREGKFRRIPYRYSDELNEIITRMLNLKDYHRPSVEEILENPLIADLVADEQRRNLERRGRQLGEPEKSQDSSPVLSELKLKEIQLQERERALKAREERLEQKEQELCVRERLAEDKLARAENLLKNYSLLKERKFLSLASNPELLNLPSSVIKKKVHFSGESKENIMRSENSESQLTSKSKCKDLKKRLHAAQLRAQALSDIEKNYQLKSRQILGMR
In the case of `CCS(=O)(=O)c1ccc(OC)c(Nc2ncc(-c3cccc(OC)c3)o2)c1`, the inhibition is reported as 2.94%.
`CCn1c(-c2nonc2N)nc2c(C#CC(C)(C)O)nc(OCCNC)cc21` gave an inhibition of 2.6%.
`CN1CCN(C(=O)c2ccc(NC(=O)Nc3ccc(N(C)c4ccnc(Nc5ccc(CS(C)(=O)=O)cc5)n4)cc3)cc2)CC1` showed an inhibition of 3.14%.
`CC(C)c1ccc(Nc2nccc(-c3cnn4ncccc34)n2)cc1` gave an inhibition of 8.45%.
Molecule `N#Cc1cccc(Nc2nccc(-c3cnn4ncccc34)n2)c1` has an inhibition of 6.24%.
In the case of `c1ccc(Cc2nc3ccc(Nc4ncnc5ccccc45)cc3[nH]2)cc1`, the inhibition is reported as 2.85%.
Molecule `Cc1ccc(C(=O)NC2CC2)cc1-c1ccc2[nH]ncc2c1` has an inhibition of 0.98%.
For `COC(=O)Nc1nc2cc(Oc3ccc(NC(=O)Nc4cccc(Br)c4)cc3)ccc2[nH]1`, the inhibition was 2.81%.
`NC(=O)c1sc(-n2cnc3ccccc32)cc1OCc1ccccc1Br` was tested, and the inhibition was 3.39%.
With `c1ccc(Nc2ncc(-c3ccccc3)o2)cc1` the inhibition was 0.59%.
`CCCN1CCCC(c2ccc(Nc3nc(Nc4cc(F)ccc4C(N)=O)c4cc[nH]c4n3)c(OC)c2)C1` (stereo not drawn) gave an inhibition of 11.1%.
In the case of `Nc1ccc(C#Cc2cncnc2Nc2ccc(OCc3cccc(F)c3)c(Cl)c2)cc1`, the inhibition is reported as 3.39%.
For `CN(C)C(=O)O[C@H]1CN[C@H](C#Cc2cc3ncnc(Nc4ccc(OCc5cccc(F)c5)c(Cl)c4)c3s2)C1`, the inhibition was 5.04%.
With `O=C1Nc2ccc(-c3cccnc3)cc2C1=Cc1cc(Br)c(O)c(Br)c1` the inhibition was 2.79%.
`CS(=O)(=O)Nc1cccc(-c2ccc3c(NC(=O)C4CC4)n[nH]c3c2)c1` gave an inhibition of 0.27%.
For `CCS(=O)(=O)c1ccc(OC)c(Nc2nccc(N(C)c3ccc4c(C)n[nH]c4c3)n2)c1`, the inhibition was 3.85%.
Molecule `COc1cccc(-n2ncc3c(N/N=C/c4ccc(S(C)(=O)=O)cc4)ncnc32)c1` has an inhibition of 1.84%.
Work on `Cc1ccc2c(-c3ccnc(Nc4cccc(C(F)(F)F)c4)n3)c(-c3ccccc3)nn2n1` yielded an inhibition of 3.74%.
Molecule `Cc1ccc2c(-c3ccnc(Nc4ccc5c(c4)OCCO5)n3)c(-c3ccc(C(F)(F)F)cc3)nn2n1` has an inhibition of 1.37%.
`NS(=O)(=O)c1ccc(-c2cc3ccncc3cc2OCc2ccccc2)cc1` gave an inhibition of 3.04%.
In the case of `COc1ccc2ncnc(Nc3ccc(OCc4ccccc4)cc3)c2c1`, the inhibition is reported as 1.37%.
`CCn1c(-c2nonc2N)nc2ccc(F)cc21` gave an inhibition of 7.52%.
With `N#Cc1c(NC(=O)c2ccccc2F)sc2c1CCCC2` the inhibition was 3.25%.
`COc1cccc(-n2nc(C)c3c(N/N=C(\C)c4ccncc4)ncnc32)c1` showed an inhibition of -1.21%.
For `OCc1ccc(-c2nc(-c3ccccn3)c(-c3ccc4c(c3)OCO4)[nH]2)cc1`, the inhibition was 4.54%.
For `CCOc1nccc2c1nc(-c1nonc1N)n2CC`, the inhibition was 7.87%.
Molecule `NS(=O)(=O)c1ccc(N/N=C2\C(=O)Nc3ccc(Cl)cc32)cc1` has an inhibition of 4.1%.
For `Cc1ccc(O)cc1Nc1ccnc2ccc(S(C)(=O)=O)cc12`, the inhibition was 4.61%.
Molecule `COC(=O)c1ccc2c(c1)C(=Cc1cc(Br)c(O)c(Br)c1)C(=O)N2` has an inhibition of 2.86%.
`[O-][S+]1CCN(Cc2ccc(-c3ccc4ncnc(Nc5ccc(OCc6ccccc6)c(Cl)c5)c4c3)o2)CC1` was tested, and the inhibition was 0.41%.
For `COc1cccc(-n2ncc3c(N/N=C/c4ccc(C)cc4)ncnc32)c1`, the inhibition was 10.7%.
With `O=S(=O)(CCOCc1ccc(-c2ccc3ncnc(Nc4ccc(OCc5cccc(F)c5)c(Cl)c4)c3c2)o1)c1ccccc1` the inhibition was 2.18%.
`COc1cc(/C=N/Nc2ncnc3c2cnn3C(C)C)ccc1O` showed an inhibition of 6.4%.
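Further: reported values are mean percent inhibition of NEK2.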
